SUMO Mot1 rescue – blocks SUMOylation pathway, rescuing yeast Mot1-301 growth. S. cerevisiae Mot1-301 growth rescue, ATP luminescence, 38.5C; percent above DMSO median, 100 means doubled. growth rescue, % at 18.8 µM. 1% of 320,000 active. AID 2716;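 active means every valid replicate shows activation above 250% relative to neutral control wells; inactive means the rest, any valid replicate at or below 250%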;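 further: OY570 slx delta 5 strain wells were the positive control but not used for scaling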
NSD2 HMT inh – NSD2 (human) methyltransferase inhibition; O96028; NSD2 peptide methylation, AlphaScreen, 120 min; inhibition, % at 12.5 µM; 0.54% of 310,000 active; in the data active means inhibition above about 50%
CDK5 inh – blocks human CDK5/p35 kinase activity | Q00535+Q15078 | Recombinant CDK5/p35, ADP-Glo luminescence, 60 min | inhibition, % at 10 µM | 0.01% of 330,000 active | AID 488839;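 active means highest replicate inhibition of at least 50% and at least 75% of replicates reaching 50%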;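 further: plate controls were DMSO neutral control for no effect and GW8510 at 10 µM for full effect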
Glyco luc inh – N-linked glycosylation inhibition; 0.23% of 360,000 active; D54 ERlucT glycosylation luciferase reporter, 24 h; percent of 100 nM tunicamycin response; reporter increase, % at 12.5 µM;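 active means mean luciferase reporter signal, scaled so untreated is 0 and the glycosylation-blocking control 100, at or above a set limit in every replicate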;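 further: luciferase carries N-glycosylation sites so blocking glycosylation raises the light; 0% = median of neutral control wells and 100% = median of 100 nM tunicamycin wells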
Casp6 inh – caspase-6 (human) enzyme inhibition. purified caspase-6, Z-VEID-R110 cleavage fluorescence. inhibition, % at 12.5 µM. 0.53% of 350,000 active;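 active means mean inhibition across replicates at least about 35%, with every replicate also reaching that limit, limit read from the data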;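 further: 0% = median of neutral control wells and 100% = no fluorescence left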
Target sequence (P55212 24-179 limits assumed): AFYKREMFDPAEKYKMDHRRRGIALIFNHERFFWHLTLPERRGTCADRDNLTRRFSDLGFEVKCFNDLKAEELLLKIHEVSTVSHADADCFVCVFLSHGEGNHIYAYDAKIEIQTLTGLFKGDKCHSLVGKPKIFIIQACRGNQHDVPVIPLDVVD
Target sequence (P55212 194-293 limits assumed): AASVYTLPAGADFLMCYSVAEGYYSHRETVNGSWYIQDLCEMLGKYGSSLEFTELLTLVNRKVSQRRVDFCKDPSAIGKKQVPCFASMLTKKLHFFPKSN
ALR inh – inhibitors of human sulfhydryl oxidase ALR. P55789. purified ALR, DTT oxidation, H2O2 HRP-luminol luminescence. inhibition, % (no concentration beside the values). 3.8% of 290,000 active. AID 485317;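 active means mean replicate inhibition above about 79%, with every replicate also reaching it, limit read from the data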
Target sequence (P55789 whole entry, looked up): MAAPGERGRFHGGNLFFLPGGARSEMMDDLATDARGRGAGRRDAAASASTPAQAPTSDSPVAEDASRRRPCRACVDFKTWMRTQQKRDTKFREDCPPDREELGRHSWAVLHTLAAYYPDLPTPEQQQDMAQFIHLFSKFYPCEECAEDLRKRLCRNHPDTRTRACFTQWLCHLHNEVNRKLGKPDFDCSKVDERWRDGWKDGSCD
AlphaScreen art – AlphaScreen assay artifact in NSD2 counter-screen; AC35, µM (titrated, usually from 10 µM), for the others: top-dose activity change, negative = signal loss; AlphaScreen artifact counterscreen, preloaded methylated H4 peptide; AID 1053174; 9.4% of 1,500 active; shares compounds with NSD2 HMT inh; call rule not given here
* = called active by the depositor; ? = inconclusive; . = no result shown; + = active, no number. In the library only some 3.9% were active in any assay of this set; here they are far more common.

SMILES	SUMO Mot1 rescue	NSD2 HMT inh	CDK5 inh	Glyco luc inh	Casp6 inh	ALR inh	AlphaScreen art
C[C@@H]1CCCCO[C@H](CN(C)CC2CCCCC2)[C@@H](C)CN([C@H](C)CO)C(=O)c2cc(NS(=O)(=O)c3ccccc3)ccc2O1	.	.	.	.	0.7	.	.
Cc1ccc2c(c1)=N/C(=N\c1[nH]c(O)c3ccccc13)N=2	.	0.5	.	-0.5	-0.6	.	.
CN1CCN(C(=O)C[C@@H]2CC[C@H]3[C@H](COc4ccc(NC(=O)C5CC5)cc4C(=O)N3C)O2)CC1	.	.	.	.	1.4	.	.
Cc1noc(C)c1S(=O)(=O)N(C)C[C@H]1Oc2ccc(NC(=O)Nc3ccc4c(c3)OCO4)cc2CC(=O)N([C@@H](C)CO)C[C@H]1C	.	.	.	.	-0.6	.	.
Cc1ccc(NC2=CC(=O)C(=O)c3ccccc32)cc1	-17.5	64.6*	2.6	-15.2	.	-35.2	0.1%
O=C(Nc1ccccn1)c1ccc2c(=O)n3c(nc2c1)CCCCC3	-18.7	60.8*	4.0	-10.7	10.5	-14.1	-1.3%
O=C(CN1CCN(S(=O)(=O)c2ccccc2F)CC1)Nc1ccnn1C1CCCC1	-5.3	18.7	-2.6	-0.9	-0.4	.	.
Cc1cc(NC(=O)CSc2nc3cc(Cl)ccc3c(=O)n2CC(C)C)no1	14.1	.	.	.	.	-18.8	.
CCOc1ccc(-c2nnc(SCc3nc4ccccc4[nH]3)n2N)cc1	215.1	71.9*	-1.3	-0.9	.	39.6	-3.7%
C[C@H]1CN([C@@H](C)CO)C(=O)c2c(c3ccccc3n2C)-c2ccccc2CO[C@H]1CN(C)S(=O)(=O)c1ccc(F)cc1	.	.	.	.	0.0	.	.
Cc1cccc(C(=O)NCC(=O)OCc2nnc(-c3ccccc3)o2)c1	3.0	+	0.8	0.9	0.3	-6.8	-0.7%
CN(C(=O)c1cccc(NC(=O)c2ccco2)c1)c1ccccc1	8.7	-3.6	0.6	-1.0	2.0	.	.
C[C@H]1CN([C@@H](C)CO)C(=O)Cc2cc(NC(=O)Cc3ccccc3)ccc2O[C@H]1CN(C)Cc1ccncc1	.	.	.	.	-0.4	.	.
CN(C)C(=O)C[C@H]1CC[C@@H](NC(=O)NC2CCCCC2)[C@@H](CO)O1	.	.	.	.	11.9	.	.
C=CCn1c(SCC(=O)c2ccc(O)c(O)c2)nnc1-c1cccnc1	-10.5	71.7*	0.5	2.3	61.2*	99.1*	-7.0%
CCN(CC)c1ccc(CNc2nc3ccccc3n2C(C)C)cc1	-7.6	-1.7	0.4	-0.9	1.8	.	.
CCOC(=O)c1cc2cc(CC(=O)c3ccc(OCC)cc3O)ccc2o1	4.5	0.0	1.7	1.8	.	.	.
COc1cc(/C=N/NC(=O)CNC(=O)c2cccs2)ccc1O	17.9	-0.3	-1.7	2.5	-0.1	.	.
COc1cccc(CN(C)C(=O)C23CC4CC(CC(C4)C2)C3)c1	-6.6	-6.7	-0.3	-0.6	-2.7	-4.3	.
CC(C)(C)c1ccc(C(=O)NNC(=S)NC(=O)c2cccnc2)cc1	-27.0	.	-0.3	-0.1	-0.2	?	.
CC(C)NC(=O)N(C)C[C@H]1Oc2ccc(NC(=O)Nc3ccc(C(F)(F)F)cc3)cc2CC(=O)N([C@@H](C)CO)C[C@@H]1C	.	.	.	.	1.2	.	.
Cc1noc(C)c1S(=O)(=O)Nc1ccc2c(c1)C(=O)N([C@H](C)CO)C[C@@H](C)[C@@H](CN(C)C(=O)Nc1ccccc1)OCCCC[C@@H](C)O2	.	.	.	.	-0.7	.	.
Cc1ccn2c(NC3CCCCC3)c(-c3cccc(SC4CCCCC4)c3)nc2c1	-16.5	1.7	2.3	-0.2	-1.2	-1.2	.
CCOc1cc(/C=C2\C(=O)NN(c3ccccc3)C2=O)cc([N+](=O)[O-])c1O	47.3	110.9*	-16.7	0.1	37.0*	95.4*	-9.5%
Cc1nc([N+](=O)[O-])c(C(=O)OCc2ccccc2F)n1C	3.0	53.9*	-1.7	-1.3	1.3	-11.2	-2.8%
SMILES	SUMO Mot1 rescue	NSD2 HMT inh	CDK5 inh	Glyco luc inh	Casp6 inh	ALR inh	AlphaScreen art
O=C(c1ccccc1OCc1ccccc1Br)N1CCN(c2ncccn2)CC1	-8.7	99.1*	-0.6	-6.2	.	-4.3	-4.7%
C/C=C/c1ccc2c(c1)O[C@H](CN(C)C(=O)C1CCCCC1)[C@@H](C)CN([C@H](C)CO)S2(=O)=O	.	.	.	.	1.6	.	.
NS(=O)(=O)c1ccc(NC2=CC(=O)C(=O)c3ccccc32)cc1	2.2	57.8*	-0.2	-6.9	68.3*	-9.2	-4.8%
CNS(=O)(=O)c1cc(N)ccc1C	0.6	-2.5	1.3	1.0	-1.2	-3.8	.
COc1cccc(C(C(=O)NC2CCCC2)N(C(=O)c2csnn2)C2CC2)c1 (configuration not stated)	-19.1	99.0*	2.7	-3.6	-1.8	8.2	-1.6%
COc1cc(-c2nc3ccc4ccccc4c3c3c2CCC3)cc(OC)c1O	75.3	-0.7	-1.6	-2.6	.	54.9	.
CC(c1ccc(Cl)cc1)n1c(-c2ccc3ccccc3n2)n[nH]c1=S (configuration not stated)	-38.1	4.2	0.3	0.2	0.4	8.2	.
Cc1ccc(O)c(NC(=O)c2cc3nc4c(c(C(F)(F)F)n3n2)CCc2ccccc2-4)c1	-1.3	69.8*	-0.7	0.6	.	-17.1	-3.8%
C[C@@H]1CN([C@@H](C)CO)C(=O)Cc2cc(NC(=O)CCN3CCOCC3)ccc2O[C@@H]1CN(C)C(=O)Nc1ccc(F)cc1	.	.	.	.	-3.3	.	.
CCN1CCC(CNCc2cn(-c3ccc(OC)cc3)nc2-c2ccccc2Cl)C1 (configuration not stated)	-14.6	75.0*	0.9	-3.1	-77.8	0.5	-3.9%
CCCNC(=O)C(Cc1ccccc1)NC(=O)Cc1ccccc1 (configuration not stated)	-11.5	.	-0.7	-0.3	-5.5	2.0	.
O=[N+]([O-])c1ccc(Sc2cccc[n+]2[O-])c2nonc12	.	129.1*	3.8	-23.5	61.6*	.	7.84µM*
CC(=O)c1ccc(NC(=S)NCCc2cccc(Cl)c2)cc1	-0.6	53.4*	-1.2	0.3	2.5	-0.2	-1.8%
CO[C@@H]1CN(C)C(=O)c2ccc(NC(=O)Nc3cccc(Cl)c3)cc2OC[C@H](C)NC[C@H]1C	.	.	.	.	-2.6	.	.
CSc1nc(-c2ccccc2)nc2c1COC(C)(C)C2	-0.5	0.6	1.5	1.9	.	-1.0	.
Cc1cccc(Nc2nc(NCc3ccco3)nc(N)c2[N+](=O)[O-])c1	28.9	96.4*	-0.5	-2.4	3.7	-2.6	-5.3%
Cc1ccc2nc3n(c2c1)CCCN3	3.3	.	0.1	0.2	-1.5	30.7	.
Nc1ccc2c(O)cc(S(=O)(=O)O)cc2c1	.	80.2*	.	-0.7	76.8*	.	-20.8%
